# Results: article PMC7862700, “An all-to-all approach to the identification of sequence-specific readers for epigenetic DNA modifications on cytosine”
# Assays:
# Experiment in all cases: DAPPL (digital affinity profiling via proximity ligation, sequencing); 10 mM Tris-HCl pH 7.5, 50 mM NaCl, 1 mM DTT, 4% glycerol, room temperature, 30 min; GST-TFs on glutathione beads, 16-mer random dsDNA library, 0.1% formaldehyde crosslink after washing; high values mean tight binding
# FEV = biological target: T1, FEV (Homo sapiens, UniProt Q99581 1-238); details: protein: recombinant; tags: N-terminal GST; dsDNA, one strand shown
# T1 sequence: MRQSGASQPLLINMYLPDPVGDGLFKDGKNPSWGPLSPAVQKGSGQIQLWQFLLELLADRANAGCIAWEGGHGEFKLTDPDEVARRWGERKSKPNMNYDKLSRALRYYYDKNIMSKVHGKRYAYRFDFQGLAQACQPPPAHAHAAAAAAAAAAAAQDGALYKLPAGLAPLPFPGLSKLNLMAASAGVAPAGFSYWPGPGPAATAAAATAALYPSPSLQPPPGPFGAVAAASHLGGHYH
# In short: (§1)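 Human transcription factors fused to GST were expressed in yeast, captured on glutathione beads, given DNA barcodes and pooled with a GST-only negative control. Pools were incubated with 200 nmole of a 16-mer random double-stranded DNA library in Tris/NaCl/DTT/glycerol buffer at room temperature for 30 min. They were then washed, crosslinked with 0.1% formaldehyde, proximity-ligated (BsaI/T4 ligase, 1 h, 37 °C), PCR-amplified and sequenced on an Illumina NextSeq500. Binding signal is each 6-mer's read frequency for a factor divided by its frequency for the GST control.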
# ETV5 = ETV5 (Homo sapiens, UniProt P41161 1-510); details: protein: recombinant; tags: N-terminal GST; dsDNA, one strand shown
# In short: as §1
# HSF1 = HSF1 (Homo sapiens, UniProt Q00613 1-529); details: protein: recombinant; tags: N-terminal GST; chain copies: 3; dsDNA, one strand shown
# In short: as §1
# SPIC = biological target: T2, SPIC (Homo sapiens, UniProt Q8N5J4 1-248); details: protein: recombinant; tags: N-terminal GST; dsDNA, one strand shown
# T2 sequence: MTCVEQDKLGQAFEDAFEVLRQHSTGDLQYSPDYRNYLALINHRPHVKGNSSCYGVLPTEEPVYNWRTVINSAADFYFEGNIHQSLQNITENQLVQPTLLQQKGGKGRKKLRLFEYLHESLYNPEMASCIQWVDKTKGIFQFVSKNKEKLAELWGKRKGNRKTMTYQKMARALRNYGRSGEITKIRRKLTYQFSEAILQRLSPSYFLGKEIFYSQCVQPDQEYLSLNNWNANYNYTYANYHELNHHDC
# In short: as §1
# ELF4 = ELF4 (Homo sapiens, UniProt Q99607 1-663); details: protein: recombinant; tags: N-terminal GST; dsDNA, one strand shown
# In short: as §1
# ELK4 = biological target: T3, ELK4 (Homo sapiens, UniProt P28324-2 1-405); details: protein: recombinant; tags: N-terminal GST; dsDNA, one strand shown
# T3 sequence: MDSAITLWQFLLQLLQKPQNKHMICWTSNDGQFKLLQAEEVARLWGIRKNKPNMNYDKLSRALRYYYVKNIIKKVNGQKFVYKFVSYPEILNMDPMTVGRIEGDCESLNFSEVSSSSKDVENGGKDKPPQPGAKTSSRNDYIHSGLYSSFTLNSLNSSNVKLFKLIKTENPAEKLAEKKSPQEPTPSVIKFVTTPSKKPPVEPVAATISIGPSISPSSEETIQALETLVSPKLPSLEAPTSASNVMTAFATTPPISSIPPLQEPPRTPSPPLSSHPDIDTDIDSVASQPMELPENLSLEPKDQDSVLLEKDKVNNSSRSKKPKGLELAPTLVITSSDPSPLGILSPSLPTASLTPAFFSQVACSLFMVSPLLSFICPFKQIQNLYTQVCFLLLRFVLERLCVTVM
# In short: as §1
# ETV2 = biological target: T4, ETV2 (Homo sapiens, UniProt O00321 1-342); details: protein: recombinant; tags: N-terminal GST; dsDNA, one strand shown
# T4 sequence: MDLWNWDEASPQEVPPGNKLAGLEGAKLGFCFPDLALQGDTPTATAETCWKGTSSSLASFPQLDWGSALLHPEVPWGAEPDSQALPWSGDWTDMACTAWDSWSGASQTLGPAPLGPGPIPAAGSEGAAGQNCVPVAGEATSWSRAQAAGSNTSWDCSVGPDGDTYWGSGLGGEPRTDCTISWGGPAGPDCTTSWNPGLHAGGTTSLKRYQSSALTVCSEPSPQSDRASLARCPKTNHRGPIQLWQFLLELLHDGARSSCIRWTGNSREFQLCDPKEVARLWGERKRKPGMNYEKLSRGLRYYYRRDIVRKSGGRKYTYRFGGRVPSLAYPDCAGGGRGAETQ
# In short: as §1
# ELF3 = biological target: T5, ELF3 (Homo sapiens, UniProt P78545 1-371); details: protein: recombinant; tags: N-terminal GST; dsDNA, one strand shown
# T5 sequence: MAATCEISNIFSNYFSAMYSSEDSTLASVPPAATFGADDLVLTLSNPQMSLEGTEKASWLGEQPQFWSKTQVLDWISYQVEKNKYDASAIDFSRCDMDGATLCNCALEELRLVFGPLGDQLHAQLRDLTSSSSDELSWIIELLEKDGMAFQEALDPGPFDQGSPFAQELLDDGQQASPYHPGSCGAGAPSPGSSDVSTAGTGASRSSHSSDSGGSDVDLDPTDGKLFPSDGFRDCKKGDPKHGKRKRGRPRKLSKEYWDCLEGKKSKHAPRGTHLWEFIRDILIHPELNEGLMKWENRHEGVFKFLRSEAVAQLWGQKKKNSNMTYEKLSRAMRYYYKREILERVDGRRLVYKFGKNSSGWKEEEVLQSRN
# In short: as §1
# CRX = CRX (Homo sapiens, UniProt O43186 1-299); details: protein: recombinant; tags: N-terminal GST; dsDNA, one strand shown
# In short: as §1
# ETV1 = ETV1 (Homo sapiens, UniProt P50549 1-477); details: protein: recombinant; tags: N-terminal GST; dsDNA, one strand shown
# In short: as §1
# ERF = biological target: T6, ERF (Homo sapiens, UniProt P50548 1-548); details: protein: recombinant; tags: N-terminal GST; dsDNA, one strand shown
# T6 sequence: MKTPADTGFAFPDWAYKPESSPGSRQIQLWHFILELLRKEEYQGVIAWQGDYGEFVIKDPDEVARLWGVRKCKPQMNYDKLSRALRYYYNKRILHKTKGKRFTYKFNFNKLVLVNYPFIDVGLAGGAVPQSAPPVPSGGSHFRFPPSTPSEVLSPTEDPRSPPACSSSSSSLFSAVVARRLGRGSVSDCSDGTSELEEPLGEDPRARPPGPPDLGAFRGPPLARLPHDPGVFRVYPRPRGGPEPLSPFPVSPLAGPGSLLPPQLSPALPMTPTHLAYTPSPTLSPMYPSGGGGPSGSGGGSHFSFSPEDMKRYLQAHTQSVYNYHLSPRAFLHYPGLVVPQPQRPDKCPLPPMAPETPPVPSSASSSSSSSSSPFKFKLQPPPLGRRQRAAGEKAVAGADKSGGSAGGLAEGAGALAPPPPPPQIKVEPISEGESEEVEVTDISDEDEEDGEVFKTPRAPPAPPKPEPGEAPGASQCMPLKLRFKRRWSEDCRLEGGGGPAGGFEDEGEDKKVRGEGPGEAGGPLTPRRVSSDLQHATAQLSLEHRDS
# In short: as §1
# ETV3L = biological target: T7, ETV3L (Homo sapiens, UniProt Q6ZN32 1-361); details: protein: recombinant; tags: N-terminal GST; dsDNA, one strand shown
# T7 sequence: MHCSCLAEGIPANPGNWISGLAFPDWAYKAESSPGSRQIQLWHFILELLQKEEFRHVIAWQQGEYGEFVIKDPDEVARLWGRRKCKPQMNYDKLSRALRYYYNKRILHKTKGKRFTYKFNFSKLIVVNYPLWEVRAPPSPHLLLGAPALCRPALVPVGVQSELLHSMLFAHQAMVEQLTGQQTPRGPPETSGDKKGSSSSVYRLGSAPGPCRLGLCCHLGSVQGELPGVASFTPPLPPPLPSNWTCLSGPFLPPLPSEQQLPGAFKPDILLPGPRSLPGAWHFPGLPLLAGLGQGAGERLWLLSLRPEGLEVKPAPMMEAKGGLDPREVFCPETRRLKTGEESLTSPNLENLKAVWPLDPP
# In short: as §1
# ETS2 = biological target: T8, ETS2 (Homo sapiens, UniProt P15036 1-469); details: protein: recombinant; tags: N-terminal GST; dsDNA, one strand shown
# T8 sequence: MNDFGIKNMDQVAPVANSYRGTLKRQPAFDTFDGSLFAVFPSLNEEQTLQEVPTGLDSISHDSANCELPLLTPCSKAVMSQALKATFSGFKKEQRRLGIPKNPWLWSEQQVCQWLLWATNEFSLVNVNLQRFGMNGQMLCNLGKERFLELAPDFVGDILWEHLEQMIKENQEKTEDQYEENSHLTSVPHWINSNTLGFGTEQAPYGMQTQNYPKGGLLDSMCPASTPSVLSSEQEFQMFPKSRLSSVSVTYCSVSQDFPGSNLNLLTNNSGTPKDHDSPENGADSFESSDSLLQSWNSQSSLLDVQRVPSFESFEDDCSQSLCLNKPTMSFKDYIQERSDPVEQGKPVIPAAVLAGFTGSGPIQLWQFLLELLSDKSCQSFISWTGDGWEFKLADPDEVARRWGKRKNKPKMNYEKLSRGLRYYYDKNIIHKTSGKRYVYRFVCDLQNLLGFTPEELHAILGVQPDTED
# In short: as §1
# SPDEF = biological target: T9, SPDEF (Homo sapiens, UniProt O95238 1-335); details: protein: recombinant; tags: N-terminal GST; dsDNA, one strand shown
# T9 sequence: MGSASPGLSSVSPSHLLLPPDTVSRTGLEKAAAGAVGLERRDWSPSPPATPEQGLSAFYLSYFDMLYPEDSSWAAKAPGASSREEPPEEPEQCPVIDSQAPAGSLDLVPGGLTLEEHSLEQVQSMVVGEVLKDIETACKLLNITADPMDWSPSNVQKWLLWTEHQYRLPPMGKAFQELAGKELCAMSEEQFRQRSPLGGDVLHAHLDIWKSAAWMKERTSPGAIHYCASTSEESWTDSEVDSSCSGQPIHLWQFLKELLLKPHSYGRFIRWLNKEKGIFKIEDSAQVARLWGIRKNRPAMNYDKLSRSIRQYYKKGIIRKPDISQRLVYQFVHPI
# In short: as §1
# ETV7 = biological target: T10, ETV7 (Homo sapiens, UniProt Q9Y603 1-341); details: protein: recombinant; tags: N-terminal GST; dsDNA, one strand shown
# T10 sequence: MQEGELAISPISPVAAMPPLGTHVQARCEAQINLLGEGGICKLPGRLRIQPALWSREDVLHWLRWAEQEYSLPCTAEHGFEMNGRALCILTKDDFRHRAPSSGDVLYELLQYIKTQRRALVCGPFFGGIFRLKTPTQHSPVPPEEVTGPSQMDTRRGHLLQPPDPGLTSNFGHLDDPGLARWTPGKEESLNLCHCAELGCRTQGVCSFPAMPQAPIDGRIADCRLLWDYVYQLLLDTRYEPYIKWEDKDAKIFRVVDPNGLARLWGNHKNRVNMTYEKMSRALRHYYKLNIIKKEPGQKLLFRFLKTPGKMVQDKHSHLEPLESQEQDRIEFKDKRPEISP
# In short: as §1
# ELF5 = biological target: T11, ELF5 (Homo sapiens, UniProt Q9UKW6-2 1-255); details: protein: recombinant; tags: N-terminal GST; dsDNA, one strand shown
# T11 sequence: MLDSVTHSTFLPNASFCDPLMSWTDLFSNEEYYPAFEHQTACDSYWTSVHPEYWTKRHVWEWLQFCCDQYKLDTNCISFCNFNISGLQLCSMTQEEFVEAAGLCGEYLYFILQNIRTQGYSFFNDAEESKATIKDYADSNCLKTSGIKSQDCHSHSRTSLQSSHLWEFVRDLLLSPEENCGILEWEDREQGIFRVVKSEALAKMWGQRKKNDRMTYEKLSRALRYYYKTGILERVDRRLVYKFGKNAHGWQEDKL
# In short: as §1
# ETV3 = biological target: T12, ETV3 (Homo sapiens, UniProt P41162-2 1-143); details: protein: recombinant; tags: N-terminal GST; dsDNA, one strand shown
# T12 sequence: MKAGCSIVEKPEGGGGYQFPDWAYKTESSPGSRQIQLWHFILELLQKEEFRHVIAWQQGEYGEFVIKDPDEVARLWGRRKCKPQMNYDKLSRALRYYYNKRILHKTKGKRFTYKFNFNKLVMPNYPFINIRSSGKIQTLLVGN
# In short: as §1
# ETV6 = ETV6 (Homo sapiens, UniProt P41212 1-452); details: protein: recombinant; tags: N-terminal GST; dsDNA, one strand shown
# In short: as §1
# Chain of ELF4 (Q99607 whole entry): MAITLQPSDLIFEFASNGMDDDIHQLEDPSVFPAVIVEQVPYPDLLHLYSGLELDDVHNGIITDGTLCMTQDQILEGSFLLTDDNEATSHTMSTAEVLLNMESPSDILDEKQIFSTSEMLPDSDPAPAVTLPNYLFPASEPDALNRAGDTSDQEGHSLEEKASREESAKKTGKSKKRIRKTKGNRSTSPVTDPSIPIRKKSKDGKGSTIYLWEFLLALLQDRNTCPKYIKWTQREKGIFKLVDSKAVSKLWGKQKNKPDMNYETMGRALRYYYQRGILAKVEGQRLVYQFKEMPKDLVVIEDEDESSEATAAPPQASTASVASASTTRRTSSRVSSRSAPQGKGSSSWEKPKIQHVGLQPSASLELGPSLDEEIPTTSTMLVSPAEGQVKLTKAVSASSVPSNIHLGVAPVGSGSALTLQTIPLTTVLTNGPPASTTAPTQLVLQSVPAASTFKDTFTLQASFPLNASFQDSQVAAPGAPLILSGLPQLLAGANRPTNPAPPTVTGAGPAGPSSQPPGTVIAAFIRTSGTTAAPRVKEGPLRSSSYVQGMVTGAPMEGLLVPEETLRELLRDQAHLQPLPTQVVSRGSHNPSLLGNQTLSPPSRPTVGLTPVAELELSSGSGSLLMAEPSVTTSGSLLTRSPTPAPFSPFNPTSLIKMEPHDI
# Chain of ETV5 (P41161 whole entry): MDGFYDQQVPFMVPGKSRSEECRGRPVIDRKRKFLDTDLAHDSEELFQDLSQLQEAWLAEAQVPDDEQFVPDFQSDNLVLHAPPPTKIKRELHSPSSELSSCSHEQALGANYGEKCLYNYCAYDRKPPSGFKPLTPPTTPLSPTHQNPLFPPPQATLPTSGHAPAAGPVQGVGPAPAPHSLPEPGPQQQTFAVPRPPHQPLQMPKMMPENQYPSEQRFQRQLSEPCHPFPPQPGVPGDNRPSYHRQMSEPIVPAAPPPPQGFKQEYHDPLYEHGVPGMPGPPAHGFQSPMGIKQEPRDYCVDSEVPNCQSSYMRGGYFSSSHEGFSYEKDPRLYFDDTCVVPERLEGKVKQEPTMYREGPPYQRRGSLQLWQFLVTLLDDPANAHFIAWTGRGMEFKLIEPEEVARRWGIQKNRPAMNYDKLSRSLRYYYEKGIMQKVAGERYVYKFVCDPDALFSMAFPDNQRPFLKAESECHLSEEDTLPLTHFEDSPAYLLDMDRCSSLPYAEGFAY
# Chain of CRX (O43186 whole entry): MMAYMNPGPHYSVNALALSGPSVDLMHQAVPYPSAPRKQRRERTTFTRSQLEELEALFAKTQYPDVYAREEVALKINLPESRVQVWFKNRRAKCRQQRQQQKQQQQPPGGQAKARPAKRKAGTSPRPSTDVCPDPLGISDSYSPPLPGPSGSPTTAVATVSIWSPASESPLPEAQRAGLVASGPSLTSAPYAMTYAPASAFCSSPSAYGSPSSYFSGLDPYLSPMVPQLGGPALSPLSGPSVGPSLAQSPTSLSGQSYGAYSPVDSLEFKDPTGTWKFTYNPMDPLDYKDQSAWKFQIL
# Chain of ETV1 (P50549 whole entry): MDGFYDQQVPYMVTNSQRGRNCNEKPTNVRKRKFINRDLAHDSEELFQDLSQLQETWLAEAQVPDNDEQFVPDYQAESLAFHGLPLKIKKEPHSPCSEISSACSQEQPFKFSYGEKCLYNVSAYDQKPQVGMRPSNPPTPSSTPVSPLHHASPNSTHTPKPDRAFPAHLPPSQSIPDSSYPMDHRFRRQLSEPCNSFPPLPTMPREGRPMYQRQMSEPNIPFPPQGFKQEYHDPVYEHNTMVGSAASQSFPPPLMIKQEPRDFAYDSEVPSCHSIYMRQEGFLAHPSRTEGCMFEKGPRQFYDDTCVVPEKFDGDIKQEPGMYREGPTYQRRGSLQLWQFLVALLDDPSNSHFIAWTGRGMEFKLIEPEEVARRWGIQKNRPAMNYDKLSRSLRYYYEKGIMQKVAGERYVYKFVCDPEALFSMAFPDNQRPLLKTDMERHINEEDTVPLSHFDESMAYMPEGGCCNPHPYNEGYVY
# Chain of HSF1 (Q00613 whole entry): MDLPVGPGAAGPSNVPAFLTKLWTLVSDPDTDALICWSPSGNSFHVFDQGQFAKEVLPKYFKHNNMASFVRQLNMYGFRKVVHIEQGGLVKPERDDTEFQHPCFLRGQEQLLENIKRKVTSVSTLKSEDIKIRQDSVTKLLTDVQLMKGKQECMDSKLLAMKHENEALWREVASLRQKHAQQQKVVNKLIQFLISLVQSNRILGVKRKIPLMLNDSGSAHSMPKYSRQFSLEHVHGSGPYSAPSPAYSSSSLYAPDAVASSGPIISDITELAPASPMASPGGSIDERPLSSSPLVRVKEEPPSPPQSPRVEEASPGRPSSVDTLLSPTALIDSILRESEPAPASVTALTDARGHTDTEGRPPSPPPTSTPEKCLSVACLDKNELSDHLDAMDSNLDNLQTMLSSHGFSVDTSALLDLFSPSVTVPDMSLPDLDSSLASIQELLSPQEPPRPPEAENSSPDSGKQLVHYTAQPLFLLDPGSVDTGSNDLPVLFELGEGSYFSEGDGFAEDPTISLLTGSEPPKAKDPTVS
# Chain of ETV6 (P41212 whole entry): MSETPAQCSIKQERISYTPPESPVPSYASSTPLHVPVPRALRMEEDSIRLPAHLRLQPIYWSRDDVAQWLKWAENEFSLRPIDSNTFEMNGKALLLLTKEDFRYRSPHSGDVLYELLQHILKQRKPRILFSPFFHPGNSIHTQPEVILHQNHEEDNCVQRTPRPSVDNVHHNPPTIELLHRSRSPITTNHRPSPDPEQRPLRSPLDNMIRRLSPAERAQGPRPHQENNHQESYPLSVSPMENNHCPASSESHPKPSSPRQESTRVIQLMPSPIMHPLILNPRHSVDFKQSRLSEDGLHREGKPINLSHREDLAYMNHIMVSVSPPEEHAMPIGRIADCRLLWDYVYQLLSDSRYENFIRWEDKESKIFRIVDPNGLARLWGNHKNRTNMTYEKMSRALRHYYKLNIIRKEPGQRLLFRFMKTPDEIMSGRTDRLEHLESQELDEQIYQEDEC
sequence,measurement,setting,value
ATCTTA,binding signal,FEV,"1.1 fold enrichment (6-mer frequency, TF over GST control)"
same,binding signal,ETV5,"1.1 fold enrichment (6-mer frequency, TF over GST control)"
same,binding signal,HSF1,"1.47 fold enrichment (6-mer frequency, TF over GST control)"
same,binding signal,SPIC,"1.05 fold enrichment (6-mer frequency, TF over GST control)"
same,binding signal,ELF4,"1.1 fold enrichment (6-mer frequency, TF over GST control)"
same,binding signal,ELK4,"1.18 fold enrichment (6-mer frequency, TF over GST control)"
same,binding signal,ETV2,"1.12 fold enrichment (6-mer frequency, TF over GST control)"
same,binding signal,ELF3,"1.12 fold enrichment (6-mer frequency, TF over GST control)"
same,binding signal,CRX,"2.11 fold enrichment (6-mer frequency, TF over GST control)"
same,binding signal,ETV1,"1.12 fold enrichment (6-mer frequency, TF over GST control)"
same,binding signal,ERF,"1.1 fold enrichment (6-mer frequency, TF over GST control)"
same,binding signal,ETV3L,"1.1 fold enrichment (6-mer frequency, TF over GST control)"
same,binding signal,ETS2,"1.12 fold enrichment (6-mer frequency, TF over GST control)"
same,binding signal,SPDEF,"1.12 fold enrichment (6-mer frequency, TF over GST control)"
same,binding signal,ETV7,"1.18 fold enrichment (6-mer frequency, TF over GST control)"
same,binding signal,ELF5,"1.11 fold enrichment (6-mer frequency, TF over GST control)"
same,binding signal,ETV3,"1.04 fold enrichment (6-mer frequency, TF over GST control)"
same,binding signal,ETV6,"1.14 fold enrichment (6-mer frequency, TF over GST control)"
